Consider 10 compounds from PubChem BioAssay (NCI).

Test systems include SK-MEL-2 melanoma; EKVX NSCLC; SN12C renal; UO-31 renal; TK-10 renal; ACHN renal; CAKI-1 renal; A498 renal; CCRF-CEM leukemia; MOLT-4 leukemia; RPMI-8226 leukemia; OVCAR-8 ovarian; OVCAR-5 ovarian; OVCAR-4 ovarian; SK-OV-3 ovarian; IGROV1 ovarian; OVCAR-3 ovarian; HS 578T breast; NCI/ADR-RES ovarian.
Common to all, as to assay: NCI-60 one-dose screen, 48 h (100 = growth as untreated, 0 = no growth, -100 = all killed)
What all share (settings): 10 µM unless noted

Compounds without any hit were thinned out: in the full panel of roughly 83,000, 20% have a hit.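 Percent growth is the endpoint: 0 to 100 indicates growth inhibition (40 means 60% inhibition), 0 means no net growth, and negative values indicate cell death.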 Values without a mark were called inactive. Active and inactive are the calls of the source. How the source made its calls: active means growth percent below 10; inactive means the rest.

Regarding `COc1cc(CCCO)c(OC)c(OC)c1OC`, the growth in the assay on SK-MEL-2 melanoma was 118%; with EKVX NSCLC, 105%; in the assay on SN12C renal, 99.6%; in the assay with UO-31 renal, 90.4%; with TK-10 renal it was 109%; with ACHN renal, 106%. Further, the growth was 92.3% with CAKI-1 renal; 83.6% in the assay on A498 renal; 108% with CCRF-CEM leukemia; 110% with MOLT-4 leukemia; 112% in the assay with RPMI-8226 leukemia; 107% in the assay on OVCAR-8 ovarian. In addition, the growth with OVCAR-5 ovarian was 103%; in the assay on OVCAR-4 ovarian it was 102%; in the assay with SK-OV-3 ovarian, 107%; in the assay on IGROV1 ovarian, 109%; in the assay on OVCAR-3 ovarian it was 111%; in the assay with HS 578T breast, 102%. In addition, the growth in the assay on NCI/ADR-RES ovarian is 104%.

`Nc1nc(-c2cccc3ccccc23)cc2ccccc12`: the growth in the assay with SK-MEL-2 melanoma was 27.7%; in the assay on EKVX NSCLC, 46%; with SN12C renal, 35.8%; with UO-31 renal, 19.6%; in the assay with TK-10 renal, 55.8%; in the assay on ACHN renal, 36.6%. For the same compound, the growth in the assay on CAKI-1 renal is 15.6%; with A498 renal it was -19.8% (active); with CCRF-CEM leukemia, 29%; in the assay with MOLT-4 leukemia, -3.33% (active); in the assay on RPMI-8226 leukemia, 4.38% (active); in the assay on OVCAR-8 ovarian, 17.9%. Moreover, the growth in the assay with OVCAR-5 ovarian was 20.9%; with OVCAR-4 ovarian, 61.4%; in the assay with SK-OV-3 ovarian, 8.91% (active); with IGROV1 ovarian, -48.5% (active); in the assay with OVCAR-3 ovarian, -32.2% (active); in the assay on HS 578T breast, -4.65% (active). Moreover, the growth with NCI/ADR-RES ovarian is 2.9% (active).

On to `CCc1ccccc1-n1c(N)c(C#N)c(-c2ccc(Cl)cc2)c(C#N)c1=O`, for which the growth in the assay on SK-MEL-2 melanoma is 117%; in the assay on EKVX NSCLC, 97.7%; in the assay with SN12C renal it was 106%; with UO-31 renal it was 76.9%; in the assay on TK-10 renal it was 157%; with ACHN renal, 107%. Besides, the growth with CAKI-1 renal is 103%; in the assay with A498 renal, 127%; in the assay with CCRF-CEM leukemia it was -18.3% (active); in the assay with MOLT-4 leukemia, 105%; with RPMI-8226 leukemia, 84.2%; with OVCAR-8 ovarian it was 111%. Also, the growth with OVCAR-5 ovarian is 108%; with OVCAR-4 ovarian, 93.3%; in the assay with SK-OV-3 ovarian, 108%; with IGROV1 ovarian, 87%; with OVCAR-3 ovarian, 107%; in the assay with HS 578T breast, 92.2%. Moreover, in the assay with NCI/ADR-RES ovarian, the growth is 102%.

`Cc1cc(Cl)ccc1NS(=O)(=O)c1ccc(-c2cnc(C3CC3)o2)cc1`: the growth in the assay on SK-MEL-2 melanoma was 80.4%; with EKVX NSCLC, 32.4%; with SN12C renal, 46.7%; in the assay on UO-31 renal, 45.8%; in the assay with TK-10 renal it was 66.9%; in the assay with ACHN renal, 27.5%. Further, the growth in the assay on CAKI-1 renal is 43.4%; with A498 renal it was -5.2% (active); in the assay with CCRF-CEM leukemia it was 22%; in the assay with MOLT-4 leukemia, 2.78% (active); in the assay with RPMI-8226 leukemia, 19.3%; in the assay on OVCAR-8 ovarian, 27.4%. For the same compound, the growth is 27.8% in the assay on OVCAR-5 ovarian; 40% with OVCAR-4 ovarian; 50.8% in the assay on SK-OV-3 ovarian; 23.3% with IGROV1 ovarian; -16.9% (active) with OVCAR-3 ovarian; 22.1% with HS 578T breast. The growth with NCI/ADR-RES ovarian is 6.12% (active).

As for `Cc1nc(S(=O)(=O)c2ccccc2)c(S(=O)(=O)Cc2ccc([N+](=O)[O-])cc2)o1`, the growth in the assay with SK-MEL-2 melanoma was 89.2%; in the assay with EKVX NSCLC it was 104%; in the assay with SN12C renal it was 89.9%; with UO-31 renal, 72.5%; in the assay with TK-10 renal it was 105%; in the assay with ACHN renal it was 87.6%. For the same compound, the growth in the assay with CAKI-1 renal was 95.6%; in the assay on A498 renal it was 81.8%; with CCRF-CEM leukemia, 82.8%; in the assay on MOLT-4 leukemia it was 90.7%; in the assay with RPMI-8226 leukemia, 82.6%; with OVCAR-8 ovarian, 100%. Moreover, the growth with OVCAR-5 ovarian is 86.5%; in the assay with OVCAR-4 ovarian, 93.1%; with SK-OV-3 ovarian, 99.1%; with IGROV1 ovarian, 95.8%; in the assay with OVCAR-3 ovarian, 83.9%; in the assay on HS 578T breast, 87.6%. For the same compound, the growth in the assay on NCI/ADR-RES ovarian was 104%.

Take `Brc1c[n+](Cc2ccc3ccccc3c2)cn1Cc1ccc2ccccc2c1`: the growth in the assay on SK-MEL-2 melanoma is 17.3%; in the assay on EKVX NSCLC, 60.1%; with SN12C renal, 37.6%; in the assay with UO-31 renal, 77.4%; with TK-10 renal, 43.6%; in the assay on ACHN renal, 90.6%. The growth in the assay with CAKI-1 renal was 38.4%; in the assay on A498 renal, -0.664% (active); in the assay on CCRF-CEM leukemia, 5.13% (active); in the assay with MOLT-4 leukemia, 12.6%; in the assay on RPMI-8226 leukemia it was -46.3% (active); in the assay with OVCAR-8 ovarian, 8.2% (active). The growth was 46.8% with OVCAR-5 ovarian; -13.2% (active) with OVCAR-4 ovarian; 34.9% in the assay with SK-OV-3 ovarian; -51% (active) with IGROV1 ovarian; -4.19% (active) with OVCAR-3 ovarian; -7.66% (active) in the assay on HS 578T breast. For the same compound, the growth in the assay with NCI/ADR-RES ovarian was 97.5%.

Turning to `COc1cc(Nc2nc(NCCN)nc3cc[nH]c(=O)c23)cc(OC)c1`, the growth with SK-MEL-2 melanoma was 30.8%; with EKVX NSCLC, 87.5%; with SN12C renal it was 70.3%; in the assay with UO-31 renal, 112%; with TK-10 renal it was 95.3%; in the assay with ACHN renal it was 99%. In addition, the growth was 94.1% with CAKI-1 renal; 111% with A498 renal; 68.6% in the assay on CCRF-CEM leukemia; 74.4% in the assay on MOLT-4 leukemia; 80% in the assay with RPMI-8226 leukemia; 76.3% with OVCAR-8 ovarian. In addition, the growth in the assay with OVCAR-5 ovarian was 67.9%; in the assay with OVCAR-4 ovarian, 80.7%; in the assay with SK-OV-3 ovarian it was 51.4%; in the assay on IGROV1 ovarian, 57.8%; with OVCAR-3 ovarian, 109%; in the assay with HS 578T breast, 82.5%. For the same compound, in the assay on NCI/ADR-RES ovarian, the growth is 98.6%.

Consider `CC(=O)OC[C@H]1OC(Sc2sc(C(=O)c3ccc(Cl)cc3)c(N)c2-c2nc3ccccc3s2)[C@H](OC(C)=O)[C@@H](OC(C)=O)[C@@H]1OC(C)=O` (stereo not given in full), for which the growth was 104% in the assay on SK-MEL-2 melanoma; 80.4% in the assay with EKVX NSCLC; 54.7% with SN12C renal; 79.4% with UO-31 renal; 134% in the assay with TK-10 renal; 67.4% in the assay on ACHN renal. In addition, the growth in the assay with CAKI-1 renal is 77.1%; in the assay on A498 renal it was 87.8%; with CCRF-CEM leukemia it was 70.9%; in the assay with MOLT-4 leukemia, 97%; in the assay with RPMI-8226 leukemia it was 73%; in the assay on OVCAR-8 ovarian it was 72.6%. Further, the growth is 87.3% in the assay on OVCAR-5 ovarian; 52.5% in the assay with OVCAR-4 ovarian; 90.5% in the assay with SK-OV-3 ovarian; 70.9% with IGROV1 ovarian; 103% in the assay with OVCAR-3 ovarian; 71.4% with HS 578T breast. Also, in the assay with NCI/ADR-RES ovarian, the growth was 78.7%.

On to `CN1CCN(c2ccc(-c3cnc4c(-c5csc6ccccc56)cnn4c3)cc2)CC1`, for which the growth was -32.8% (active) in the assay with SK-MEL-2 melanoma; 22% in the assay on EKVX NSCLC; 0.637% (active) with SN12C renal; -89.4% (active) with UO-31 renal; -18.7% (active) with TK-10 renal; -82.4% (active) with ACHN renal. Moreover, the growth in the assay with CAKI-1 renal is -13.9% (active); in the assay on A498 renal, -55.5% (active); in the assay with CCRF-CEM leukemia, 16.8%; with MOLT-4 leukemia, 16.2%; with RPMI-8226 leukemia it was -16.7% (active); with OVCAR-8 ovarian, -29% (active). Besides, the growth in the assay on OVCAR-5 ovarian is 7.38% (active); in the assay on OVCAR-4 ovarian, 11.9%; in the assay on SK-OV-3 ovarian it was 81.1%; in the assay on IGROV1 ovarian, 5.7% (active); in the assay on OVCAR-3 ovarian, -68.6% (active); with HS 578T breast, -28.4% (active). The growth in the assay with NCI/ADR-RES ovarian is -20.8% (active).

As for `Cc1nc(/N=C(\N)NC(=O)Nc2cccc(Cl)c2)sc1C`, the growth was 72% in the assay with SK-MEL-2 melanoma; 68.3% in the assay with EKVX NSCLC; 86.4% in the assay on SN12C renal; 84% with UO-31 renal; 111% in the assay with TK-10 renal; 78.4% in the assay on ACHN renal. Moreover, the growth in the assay with CAKI-1 renal is 48.6%; with A498 renal, 42.4%; with CCRF-CEM leukemia it was 68.4%; in the assay with MOLT-4 leukemia, 58.4%; in the assay on RPMI-8226 leukemia, 77%; in the assay on OVCAR-8 ovarian, 94.5%. Further, the growth was 96.3% in the assay with OVCAR-5 ovarian; 99.3% in the assay on OVCAR-4 ovarian; 87.7% in the assay on SK-OV-3 ovarian; 63.1% in the assay with IGROV1 ovarian; 81.5% in the assay with OVCAR-3 ovarian; 68.8% with HS 578T breast. Besides, the growth in the assay with NCI/ADR-RES ovarian is 42.3%.
